# In PubChem BioAssay AID686978 (National Center for Advancing Translational Sciences (NCATS), 2013):
# The campaign covered roughly 420,000 compounds. About 64,000 (15%) were called active. Inconclusive results (about 27%) are left out. Calls follow the shape of the dose curve; as a rule, active = well fitted inhibition curve with a large enough effect; inconclusive = small, poorly fitted or top-dose-only effect; inactive = flat fitted curve, though single readings scatter. Only a sample is shown. Entries that show only a call come without a potency.
# Assay: qHTS for Inhibitors of human tyrosyl-DNA phosphodiesterase 1 (TDP1): qHTS in cells in absence of CPT; also: nearly all actives have a fitted effect of over 55% in size
# Settings: DT40 Tdp1-/- hTDP1 cells, no CPT, ATP luminescence, 48 h; activity change, negative = growth inhibition: at 46.2 µM (top of the series)
# In short: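 Cells were dispensed at 400 per well, compounds added by pin tool, plates incubated ≥48 hr at 37 °C, then CellTiter-Glo added for 30 min at room temperature before luminescence reading. Line: DT40 Tdp1-/- complemented with hTDP1; camptothecin omitted.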
# Potency is read from the fitted curve at half-maximal effect.
row,Structure (SMILES),Potency
1,Cc1ccc(OCCCC(=O)Nc2ccc(N3CCOCC3)cc2)cc1,inactive
2,COc1cc(C(=O)NCc2ccncc2)cc(Br)c1OCc1ccccc1,23.1 µM (active)
3,COc1ccc(CN(C)C(=O)Cc2ccsc2)c(OC)c1OC,inactive
4,O=S(=O)(Nc1ccccc1N1CCOCC1)c1ccc(Cl)s1,inactive
5,CC(Sc1nnc(C2CC2)n1C1CC1)C(=O)Nc1ccc(C(N)=O)cc1 (configuration not stated),inactive
6,O=C(Nc1cccc(F)c1)N1CC2(CCN(C(=O)c3csnn3)CC2)C1,inactive
7,CCOC(=O)C(C)Oc1cccc2c(=O)n(CC(=O)N3CCc4ccccc43)ccc12 (configuration not stated),inactive
8,Cc1cc(Br)ccc1NC(=O)c1cnc(N2CCN(c3ccccn3)CC2)c2ccccc12,13 µM (active)
9,CCn1c(SCC(=O)N(C)C2CCS(=O)(=O)C2)nnc1-c1cccs1 (configuration not stated),inactive
10,Cn1cccc1/C=C1\SC(=O)N(CC(=O)Nc2ccc(F)cc2)C1=O,inactive
11,C=CCC[C@@H](CCCCC)OC(=O)/C=C/[C@@H](O)[C@H](O)C[C@H](O)CC=C,18.4 µM (active)
12,C=CCC(Nc1ccccc1)c1cccc(OC)c1OC (configuration not stated),inactive
13,Cc1nc2c(c(C)nn2-c2ccccc2)c(C)c1C,inactive
14,CCCCNC1(C#N)CCN(Cc2ccccc2)CC1,inactive
15,CCOC(=O)c1c(C)[nH]c(=S)c(C#N)c1-c1ccccc1,inactive
16,CCOCCN(C=O)c1cccc(OC)c1,inactive
17,O=C(NNC(=O)C1CCC1)c1ccccc1,inactive
18,COc1ccccc1CNC(=O)CCCn1c(=O)c2ccccc2n(CC(=O)Nc2ccc(C)cc2Cl)c1=O,inactive
19,O=C1Nc2cc(Cl)c(Cl)cc2N(O)N1c1cc(Cl)cc(Cl)c1,inactive
20,O=C(CC1SCCNC1=O)Nc1ccc(Cl)cc1 (configuration not stated),inactive
21,CCOC(=O)c1ccc(-n2c(C)nc3c(cnn3-c3ccccc3C)c2=O)cc1,inactive
22,COc1ccc(C2CC(c3cccs3)=NN2c2ccc(F)cc2)cc1OC (configuration not stated),inactive
23,O=C(CCN1CCCCC1)N=Nc1c(O)[nH]c2ccccc12,23.1 µM (active)
24,O=[N+]([O-])c1cccc(Nc2c3ccccc3nc3ccccc23)c1,16.4 µM (active)
25,O=C1CC(c2ccccc2)CC(O)=C1C=NCCN1CCOCC1 (configuration not stated),inactive
26,O=C(COC(=O)c1ccc2c(c1)OCCO2)NCc1ccccc1,inactive

row,Structure (SMILES),Potency
1,C=CCn1c(=S)[nH]c2nc3c(cc2c1=O)COC(C)(C)C3,inactive
2,Cc1c(-c2ccccc2)cn2c1-c1ccc(C)n1CC2,16.4 µM (active)
3,CC(C)(C)n1nc2c(c1NC(=O)c1ccc(S(=O)(=O)N3CCCC3)cc1)CS(=O)C2 (configuration not stated),inactive
4,CC(=O)N1CCCc2cc(S(=O)(=O)N3CCC(C(=O)NC4CCCCC4)CC3)ccc21,inactive
5,CCCCn1c(N)c(N(CCOC)C(=O)c2cccc(S(=O)(=O)N3CCCCC3)c2)c(=O)[nH]c1=O,inactive
6,CC(C)n1c(O)c(N=Nc2ccccn2)c2ccccc21,inactive
7,COc1cccc(-n2c(=S)sc3c(=O)n(-c4ccccc4C)c(SCC(=O)O)nc32)c1,inactive
8,CCC1=Nc2cc(C(=O)NCCCOC(C)C)ccc2Sc2ccc(C)cc21,0.517 µM (active)
9,O=C(OCc1cn(-c2ccc(Cl)c(Cl)c2)nn1)c1ccccc1Cl,inactive
10,Cc1cccc(C)c1OCC(=O)NC(Cc1c[nH]c2ccccc12)C(=O)O (configuration not stated),inactive
11,COC(=O)C(Cc1c[nH]c2ccccc12)NC(=O)CCNC(=O)c1ccco1 (configuration not stated),inactive
12,N#Cc1cc([N+](=O)[O-])ccc1NCC1CCCO1 (configuration not stated),inactive
13,CC1CCCN(S(=O)(=O)c2ccc(C(=O)Nc3nnc(-c4ccncc4)o3)cc2)C1 (configuration not stated),10.3 µM (active)
14,CCN1CCN(C(=O)N[C@@H](C(=O)N[C@@H]2C(=O)N3C(C(=O)O)=C(CSc4nnnn4C)CS[C@H]23)c2ccc(O)cc2)C(=O)C1=O,inactive
15,COc1ccccc1-c1n[nH]nc1C1=CC(=O)CC(C)(C)C1,inactive
16,Cc1c(Cl)cccc1NC(=O)NCc1ccc(C)n1C,inactive
17,CC(C)c1ccc(C2C(C#N)=C(N)Oc3c2oc(CO)cc3=O)cc1 (configuration not stated),inactive
18,Cc1cccc(OCCC(=O)Nc2cc(S(=O)(=O)N3CCCCC3)ccc2N2CCOCC2)c1,20.6 µM (active)
19,CCn1c(-c2ccncc2)n[nH]c1=S,inactive
20,CCOC(=O)C(C)n1cnc2scc(-c3ccc(C)c(C)c3)c2c1=O (configuration not stated),inactive
21,O=c1c(-c2ccc(Cl)cc2)[n+]([O-])c2ccccc2n1OCc1nc2ccccc2[nH]1,inactive
22,Cc1ccc(CN2COc3cc(C)c4c(oc(=O)c5ccccc54)c3C2)cc1,inactive
23,CCCCCn1c(CCNC(=O)c2ccc(F)cc2)nc2ccccc21,18.4 µM (active)
24,Cc1ccc(-n2c(SCC(=O)Nc3ccc4c(c3)OCO4)nnc2-c2ccoc2C)cc1,inactive
25,CCOc1ccc(N(CC(=O)NCCc2ccc(OC)cc2)S(C)(=O)=O)cc1,inactive
26,CCOC(=O)N1CCC(NC(=O)C(NS(=O)(=O)c2ccc3c(c2)CCN3C(=O)CC)C(C)C)CC1 (configuration not stated),inactive

row,Structure (SMILES),Potency
1,Cc1cc(=O)cc(C)[nH]1,inactive
2,Cc1c(NC(=O)Nc2cccc([N+](=O)[O-])c2)c(=O)n(-c2ccccc2)n1C,inactive
3,CCn1cc(C(=O)NCC(=O)NC(C)(C)CO)c(=O)c2cc3c(cc21)OCO3,inactive
4,Cc1c(C#N)c2ncn(CC#N)c(=O)c2n1-c1ccccc1,inactive
5,Nc1nonc1-c1nc2ccccc2n1Cc1ccc(F)cc1,20.6 µM (active)
6,COC(=O)c1ccc(NC(=O)CN(c2ccc(C)cc2)S(=O)(=O)c2c(C)n[nH]c2C)cc1,inactive
7,Cc1ccc(S(=O)(=O)N(CCCN(C)C)Cc2ccc3c(c2)OCO3)cc1,inactive
8,CCOC(=O)c1c(-c2ccccc2)oc2cc(Br)c(O)cc12,inactive
9,CCC(C)C(CO)NC(=O)/C=C/[C@H]1O[C@@H](n2cnc3c(NC(=O)c4ccccc4)ncnc32)[C@H](O)[C@@H]1O (some centres not stated),inactive
10,CCC(=NC1CC(C)(C)NC(C)(C)C1)C1=C(O)CC(C)(C)CC1=O,inactive
11,COc1ccc(NC(=O)CCCOc2ccc(C(C)=O)cc2)cc1S(=O)(=O)N1CCCCC1,25.9 µM (active)
12,COCC(C)NCc1cc(Br)ccc1OC (configuration not stated),inactive
13,O=C(O)C1=CCCN(CCON=C(c2ccccc2)c2ccccc2)C1,inactive
14,O=C(O)c1ccccc1Cc1ccc(F)c2ccccc12,inactive
15,NS(=O)(=O)c1ccc(CCNC(=O)c2nc(CS(=O)(=O)c3ccc(Cl)cc3)no2)cc1,inactive
16,CCOC(=O)CSC1=C(C#N)C(c2sccc2C)CC(=O)N1 (configuration not stated),3.55 µM (active)
17,CCOCCCNC(=O)C(NC(=O)Cc1c[nH]c2ccccc12)c1ccc(OC)cc1 (configuration not stated),inactive
18,COc1ccc(CN2C(=O)C(NC(=O)c3cccc(C)c3)(C(F)(F)F)N=C2c2ccccc2)cc1 (configuration not stated),20.6 µM (active)
19,CC(=O)Nc1ccc(NS(=O)(=O)c2ccc3c(c2)NC(=O)CC(=O)N3)cc1,inactive
20,CCc1ccc[n+](-c2nc([O-])sc2C=O)c1,inactive
21,O=C(NC(=O)c1ccc(Cl)c(Cl)c1)OC1CCS(=O)(=O)C1 (configuration not stated),inactive
22,CC[C@]12c3[nH]c4ccc(Cl)cc4c3CCN1C(=O)[C@@H](CC(=O)NCCN1CCOCC1)C[C@@H]2C(=O)N1CCN(C(=O)C2CC2)CC1,inactive
23,CN(C(=O)COc1ccccc1)c1nnc(-c2ccncc2)s1,inactive
24,O=C1NC2(CCCCC2)N=C1c1ccccc1,inactive
25,Cc1cc(=O)[nH]c(SCC(=O)N2c3ccccc3CC2C)n1 (configuration not stated),inactive
26,COc1cc(Cl)c(S(=O)(=O)N2CCN(Cc3ccc4c(c3)OCO4)CC2)cc1Cl,inactive

row,Structure (SMILES),Potency
1,Cc1cc([N+](=O)[O-])ccc1NC(=O)c1ccc(NC(=O)C(C)C)cc1,18.4 µM (active)
2,COc1cccc(CNC(=O)c2nnn(CC(=O)Nc3cc(Cl)ccc3C)c2N)c1,inactive
3,COc1ccccc1CNC(=O)COc1ccc(C)nc1[N+](=O)[O-],inactive
4,CCC(=O)Nc1ccc(C(=O)Nc2cccc(OC)c2)cc1,inactive
5,COc1ccc(CNC(=O)C(NS(=O)(=O)c2cccc3nsnc23)C(C)C)cc1 (configuration not stated),inactive
6,CCC(C)Sc1nc2c(cnn2-c2ccc(F)cc2)c(=O)[nH]1 (configuration not stated),inactive
7,Cc1cccc(N2CCN(C(=O)CCSCc3ccccc3F)CC2)c1C,20.6 µM (active)
8,CCc1nccn1S(=O)(=O)c1cc(Br)ccc1Br,inactive
9,CC(=O)c1sc(N)nc1C,inactive
10,O=c1oc(-c2ccco2)nc2sc3c(c12)CCCCC3,inactive
11,O=C(CSc1nnc2ccc(-c3ccncc3)nn12)N1CCCCC1,inactive
12,CCCCCCCCCCOC(=O)Cn1c(COc2ccc(C)cc2)[n+](C)c2ccccc21,3.26 µM (active)
13,C/C(=N/NS(=O)(=O)c1ccccc1)c1ccc(NC(=O)C(F)(F)F)cc1,inactive
14,CCc1nnc(NS(=O)(=O)c2ccc(N=Cc3c(C)[nH]n(-c4ccc(C)cc4)c3=O)cc2)s1,11.2 µM (active)
15,CCOCC(=O)Nc1ncc(S(=O)(=O)c2ccc([N+](=O)[O-])cc2)s1,inactive
16,COc1ccc(-c2cn3nc(N4CCC(C(=O)Nc5cccc(C)c5C)CC4)sc3n2)cc1,11.6 µM (active)
17,Nc1ncnc2c1ncn2[C@@H]1O[C@H](C(=O)NCC(F)(F)F)[C@@H](O)[C@H]1O,inactive
18,O=C1c2cccc3cccc(c23)C(=O)N1c1cccc(O)c1,inactive
19,CC(Sc1nc(-c2ccccc2)cc(C(F)(F)F)n1)C(=O)Nc1ccc2c(c1)OCO2 (configuration not stated),inactive
20,O=P(O)(O)C(O)c1ccc2ccccc2c1 (configuration not stated),inactive
21,N#Cc1nc(COc2ccc(Cl)cc2)oc1N1CCCC1,inactive
22,CC(=O)Nc1ccc(NS(=O)(=O)c2cc(C)sc2C)cc1,inactive
23,Cn1c(CCc2ccccc2)nnc1SCC(N)=O,inactive
24,NC(=O)c1ncn([C@@H]2O[C@H](CN=C3NS(=O)(=O)c4ccccc43)[C@@H](O)[C@H]2O)n1,inactive
